# Pol eta inh: qHTS for Inhibitors of Polymerase Eta; DNA polymerase eta (Homo sapiens), Q9Y253; recombinant Pol eta, fluorescent DNA replication assay; Potency, µM (titrated, usually from 114 µM), for inactives: at the top dose activity change, negative = inhibition, actives largely listed as inhibitors; hit rate 1.2% among 390,000; also: potency is read from the fitted curve at half-maximal effect; % is scaled to controls: 0 for no effect and ±100 for the full control effect
#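 Pol eta (10 nM) was preincubated with compounds for 15 min at room temperature, after which fluorescent replication substrate (50 nM final) was added to start the reaction. Fluorescence was read kinetically at 0 and 10 min.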
# WRN helicase inh: qHTS for Inhibitors of WRN Helicase | Bifunctional 3'-5' exonuclease/ATP-dependent helicase WRN (Homo sapiens), Q14191 | WRN helicase unwinding, fluorescent forked duplex, kinetic | Potency, µM (doses to about 114 µM), for the others: top-dose activity change, negative = inhibition, hits mostly inhibitors | hit rate 0.46% among 360,000; also: potency is read from the fitted curve at half-maximal effect; % is scaled to controls: 0 for no effect and ±100 for the full control effect; nearly all actives have a fitted effect of over 55% in size
#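 Kinetic fluorescence helicase assay: unwinding of a quenched forked DNA duplex (100 nM final) with 2 mM ATP final raises red fluorescence (525/598 nm). Compounds sat 15 min at room temperature with 20 nM WRN beforehand.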
# PI5P4K alpha inh: qHTS for Inhibitors of phosphatidylinositol 5-phosphate 4-kinase (PI5P4K); hit rate 1.2% among 330,000; Phosphatidylinositol 5-phosphate 4-kinase type-2 alpha (Homo sapiens), P48426; PI5P4Kalpha enzyme, ADP-Glo luminescence, 60 min; active compounds read low; max response, %; active = max response of -50% or lower; inconclusive = between -30% and -50%; inactive = -30% or higher; also: value at the top dose of about 77 µM; % is scaled to controls: 0 for no effect and ±100 for the full control effect
# Target sequence (P48426 whole entry, looked up): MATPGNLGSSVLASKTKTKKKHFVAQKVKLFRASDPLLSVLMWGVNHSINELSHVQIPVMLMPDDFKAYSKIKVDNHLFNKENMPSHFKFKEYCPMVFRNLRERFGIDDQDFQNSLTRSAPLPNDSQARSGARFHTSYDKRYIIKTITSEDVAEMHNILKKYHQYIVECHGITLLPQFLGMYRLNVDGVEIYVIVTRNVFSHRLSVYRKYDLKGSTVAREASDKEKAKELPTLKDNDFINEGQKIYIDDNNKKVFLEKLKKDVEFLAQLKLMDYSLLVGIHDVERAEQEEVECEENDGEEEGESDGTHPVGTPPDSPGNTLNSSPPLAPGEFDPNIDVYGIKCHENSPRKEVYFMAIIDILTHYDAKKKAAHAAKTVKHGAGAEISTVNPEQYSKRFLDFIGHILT
#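 Human PI5P4Kalpha with substrate in 0.038 M HEPES pH 7.4, 0.28 mM EGTA, 0.1% CHAPS, 5% DMSO; reaction started with 5 microM ATP (final), 60 min at room temperature. ADP formed read by ADP-Glo luminescence.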
# Pol iota inh: qHTS for Inhibitors of Polymerase Iota; DNA polymerase iota (Homo sapiens), Q9UNA4; hit rate 1% among 390,000; Potency, µM (series often up to 115 µM), without a hit: at the highest dose activity, negative = inhibition, most hits filed as inhibitors; Pol iota fluorescent replication assay, 10 min; also: potency is read from the fitted curve at half-maximal effect
#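 Fluorescent replication assay read twice, at 0 min and 10 min after adding 50 nM (final) substrate. Enzyme (10 nM) and compounds were first incubated 15 min at room temperature; enzyme-free buffer wells were negative controls.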
# POLB inh: qHTS Assay for Inhibitors of DNA Polymerase Beta | P06746 | Pol beta primer extension/strand displacement, fluorescence kinetic | Potency, µM (top dose mostly 114 µM), for inactives: at the highest dose activity change, negative = inhibition, most hits filed as inhibitors | hit rate 1.3% among 340,000; also: potency is read from the fitted curve at half-maximal effect; % is scaled to controls: 0 for no effect and ±100 for the full control effect
#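 Human Pol beta at 10 nM; strand-displacement substrate 50 nM final. Compound exposure 15 min at room temperature before start, reaction 10 min at room temperature.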
# Pol kappa inh: qHTS for Inhibitors of Polymerase Kappa. purified Pol kappa, fluorescent DNA synthesis assay, 10 min. AID 588579, 2011. DNA polymerase kappa (Homo sapiens), Q9UBT6. Potency, µM (series often up to 107 µM), for inactives: at the top dose activity, negative = inhibition, actives largely listed as inhibitors. hit rate 0.53% among 400,000; also: potency is read from the fitted curve at half-maximal effect; % is scaled to controls: 0 for no effect and ±100 for the full control effect
#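 Pol kappa 10 nM + cpd, 15 min RT; start w/ substrate 50 nM final; fluorescence kinetic read, 0 and 10 min. Neg ctrl: buffer, no enzyme.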
# Active calls of the source: *; ? = inconclusive; / = no result shown; [ ] = dose if it differs, or a comment. The list is not random: actives were taken first. Their share in the collection is about 2.8%. Unless noted, calls follow the shape of the dose curve; as a rule, active = well fitted curve in the direction sought with a large enough effect; inconclusive = small, poorly fitted or top-dose-only effect, or another doubt; inactive = no such curve, though single readings can be large; an effect the other way counts as inactive or inconclusive.
SMILES,Pol eta inh,WRN helicase inh,PI5P4K alpha inh,Pol iota inh,POLB inh,Pol kappa inh
O=C(CSc1nc(-c2ccccc2)cs1)NC(=O)NCc1ccco1,-3%,-11%,/,?,7%,-12%
CCCCCOC(=O)CSc1nc2sc3c(c2c(=O)n1Cc1ccccc1)CC(C)(CC)OC3 (stereo unspecified),-15%,/,/,8%,13%,1%
CCOC(=O)c1c(NC(=O)c2ccoc2C)sc(C)c1C,-4%,3%,8,6%,-2%,-1%
Cc1ccc(N)c2c1OCCC2=O,-4%,29%,0,40%,16%,-17%
Cc1ccc(C)c(NC(=O)c2cc(S(=O)(=O)N3CCN(c4cccc(Cl)c4)CC3)ccc2F)c1,2%,/,/,-6%,4%,-10%[60.1 µM]
CC1(C)CC(=O)C=C(Nc2ccc(O)c(C(=O)O)c2)C1,12%,-7%,-94*,?,-12%,?
CC(C)OC(=O)/C(C#N)=C/c1ccc(-c2ccc(Cl)c(Cl)c2)o1,0%,/,/,-26%,11%,-3%
COc1ccc(C(=O)NCC(=O)OCC(=O)NCc2ccco2)cc1,?,-10%,7,-26%,/,-21%
O=C(NCc1ccccc1)c1cccc(COc2ccc3c(c2)CCC3)c1,-13%,0%,-9,12%,-26%,-10%
COc1ccc(OC)c(C2CC(=O)N3CN(c4ccccc4F)CSC3=C2C#N)c1 (stereo unspecified),4%,5%,-94*,-18%,6%,6%
O=c1[nH]c(=O)n(Cc2ccccc2)c2nc(-c3cccs3)n(CCO)c12,-2%,-11%,-25,-15%,35µM*,-7%
CCOc1cc([N+](=O)[O-])cc(/C=C2/NC(=O)N(Cc3ccccc3F)C2=O)c1O,50µM*,-1%[11.6 µM],-77*,?,?,?
CC(=O)N(C)C1=C(O)c2ccccc2C(=O)C1=O,-4%,-5%,/,28µM*,-1%,-15%
COc1cccc(NS(=O)(=O)c2ccc3[nH]cc(C(=O)N4CCCC4)c(=O)c3c2)c1,-1%,/,/,-5%,?,-16%
N#C/C(=N\Nc1ccc(S(=O)(=O)N2CCc3ccccc32)cc1)C(N)=S,?,?,-62*,45%,2%,-22%
Cc1cccc(NC(=O)c2cc(-c3ccco3)nc3ccccc23)n1,-17%,-36%,5,-6%,20%,-4%
CN(c1ccccc1)c1nc(C#N)nc(N2CCOCC2)n1,/,/,/,11%,/,0%
CC1=NN(c2ccc(C)c(C)c2)C(=O)/C1=C/c1ccc2c(c1)n(C)c(=O)n2C,-11%,-5%,2,1.4µM*,34%,-24%
CS(=O)(=O)c1ccc(C(=O)OCC(=O)Nc2cccnc2Cl)cc1[N+](=O)[O-],89µM*,-19%,0,?,/,9%
Cc1cccc(NC(=O)CN2C(=O)S/C(=C\c3ccc(-c4cccc(C(=O)O)c4C)o3)C2=O)c1,35µM*,-10%,-3,?,7%,-17%
CCOc1cc(CN2CCN(S(=O)(=O)c3ccc(C)cc3)CC2)ccc1OC,-11%,/,/,11%,-1%,-5%
CCOC(=O)C1=C(C)N=c2s/c(=C/c3cccc([N+](=O)[O-])c3O)c(=O)n2C1c1ccccc1 (stereo unspecified),-19%,?,-55*,?,?,-10%
CC1=C(C#N)C(/C=N/OCc2ccc(F)cc2Cl)CC(=O)N1 (stereo unspecified),-21%,10%,-9,84%,1%,-2%
COc1ccc(NC(=O)c2cc(S(=O)(=O)N3CCCC(C)C3)cn2C)c(OC)c1 (stereo unspecified),-16%,/,/,24%,3%,-11%[60.1 µM]
Cc1cc(=O)[nH]c2cc(N)ccc12,/,/,/,72%,/,5%
SMILES,Pol eta inh,WRN helicase inh,PI5P4K alpha inh,Pol iota inh,POLB inh,Pol kappa inh
Cc1cc(SCC(=O)NC(=O)NCc2ccco2)nc2c(C)cccc12,-26%,-21%,/,?,16µM*,-22%
O=S(=O)(Nc1nc2ccccc2nc1NCc1ccco1)c1ccc(Cl)cc1,?,-15%,-1,?,?,-4%
COc1ccc(CNCCS(=O)(=O)NN2CCOCC2)cc1,-14%,8%,-63*,16%,/,0%
CCC(=O)Nc1ccc(NC(=S)NC(=O)/C=C/c2ccccc2)cc1,?,?,-6,?,10µM*,-27%
CCOC(=O)c1ccc2c(c1)n(CC)c(/C=C/N(C)c1ccccc1)[n+]2CC,-13%,9%,-8,17%,-25%,-15%
COc1ccc(NC(=O)CC(C)=O)c(OC)c1,4%,-1%,-64*,-28%,0%,-1%
Cc1ccc(N/N=C/c2ccc3c(c2)OCCO3)cc1Cl,-15%,-21%[57.1 µM],2,8%,3%,2%
Cc1ccccc1NC(=O)Cn1c(O)c(N=NC(=O)c2ccccc2O)c2ccccc21,?,-17%[57.1 µM],-19,?,10µM*,?
O=C(NNC(=S)Nc1ccc(C(=O)O)c(O)c1)c1ccncc1,-16%,-17%,-85*,34%,/,-8%
CCCNC(=O)c1ccc2c(=O)c(O)c(-c3ccc(C)cc3)[nH]c2c1,0%,-6%,5,21%,4%,-5%
CCn1nnc2cc(C(=O)Nc3ccc(C)cc3Br)ccc21,-7%,/,/,-1%,-8%,6%
O=C1NC(=Nc2ccccc2Cl)S/C1=C\c1ccc(C(=O)O)cc1,?,-8%,-65*,0%,24%,-8%
COc1ccccc1NS(=O)(=O)c1cc(N)ccc1N1CCCC1,-25%,-24%,?,79µM*,/,-12%
Cc1cc(C)cc(NC(=O)Cn2nnc(C(=O)NCc3ccc4c(c3)OCO4)c2N)c1,?,-25%,-2,?,?,?
COc1ccc(C(=O)COC(=O)/C=C/c2ccccc2)c(OC)c1,40µM*,-3%[11.6 µM],-61*,35µM*,/,45µM*
O=C1OC(NC(=O)c2ccccc2)C(n2cc(CO)nn2)=C1Cl (stereo unspecified),-5%,50µM*,?,?,5%,-8%
C#CCOCCOCCOCCNc1nc(N2CCN(C(=O)CCCCCCCCCCNC(=O)[C@@H](CCSC)n3cc(CCO)nn3)CC2)nc(N2CCN(C(=O)CCCCCCCCCCNC(=O)[C@H](CO)n3cc(CCCCCN)nn3)CC2)n1,?,50µM*,?,-13%,/,1%
CCCCCCCCCCCCCCCCCCc1ccc(C(=O)/C=C/C(=O)O)cc1,/,/,/,/,/,-1%[19.4 µM]

# Bioassay records as filed in PubChem BioAssay.
